MCL1-BIM inh = MCL1-BIM-BH3 interaction inhibition (human) | Q07820 | GST-MCL1 / FITC-Bim-BH3 fluorescence polarization | inhibition, % at 10.9 µM | 0.68% of 320,000 active;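 active = inhibition above the mean inhibition of all tested compounds plus 3 SD, set per campaign, cut at about 40% in these data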;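 also: higher means more loss of mP so more displacement of Bim peptide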
Target sequence (Q07820 whole entry, looked up): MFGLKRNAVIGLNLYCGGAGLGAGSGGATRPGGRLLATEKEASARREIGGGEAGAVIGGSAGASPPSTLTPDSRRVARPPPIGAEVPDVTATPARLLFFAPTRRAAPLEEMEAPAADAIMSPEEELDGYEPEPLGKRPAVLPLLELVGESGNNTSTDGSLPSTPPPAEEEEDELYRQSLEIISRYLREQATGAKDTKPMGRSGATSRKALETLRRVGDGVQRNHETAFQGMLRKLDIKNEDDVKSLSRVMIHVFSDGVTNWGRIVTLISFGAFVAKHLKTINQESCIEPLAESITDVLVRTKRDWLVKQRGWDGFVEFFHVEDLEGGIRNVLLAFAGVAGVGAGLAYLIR
Mcl1 Bid PPI = disrupts binding of human Mcl-1 to Bid peptide. inhibition, % at 21.7 µM. AID 1021. TR-FRET Mcl-1/Bid-Dy647 peptide binding, 1536-well. 0.97% of 220,000 active;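 active = compounds that cut the binding signal by more than half at the single screening dose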;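 also: His-tagged Mcl-1 with europium anti-His antibody binding Bid BH3 peptide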
Mcl-1 Bim block = disrupts Bim peptide binding to human Mcl-1; Q07820; Bead-based flow cytometry, Bim peptide-Mcl-1 binding; inhibition, % at 10 µM; 0.1% of 190,000 active; AID 1009; in the data active = inhibition above about 40%
Mcl1 Noxa PPI = disrupts binding of human Mcl-1 to Noxa peptide | Q07820 | TR-FRET Mcl-1/Noxa peptide binding, 2 h | inhibition, % at 21.7 µM | 1.5% of 220,000 active | AID 1022;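 active = compounds that cut the protein-peptide binding signal by more than 50% relative to plate controls in a single-dose test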;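 also: His-tagged Mcl-1 with rhodamine Noxa BH3 peptide and terbium anti-His antibody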
14-3-3 Bad inh = disrupts binding of bovine 14-3-3 zeta to phospho-Bad peptide. P63103. AID 781. 0.71% of 220,000 active. inhibition, % at 21.7 µM. TR-FRET 14-3-3zeta/Dy647-pBad peptide displacement, 1 h;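 active = inhibition above about 70%, limit read from the data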
Target sequence (P63103 whole entry, looked up): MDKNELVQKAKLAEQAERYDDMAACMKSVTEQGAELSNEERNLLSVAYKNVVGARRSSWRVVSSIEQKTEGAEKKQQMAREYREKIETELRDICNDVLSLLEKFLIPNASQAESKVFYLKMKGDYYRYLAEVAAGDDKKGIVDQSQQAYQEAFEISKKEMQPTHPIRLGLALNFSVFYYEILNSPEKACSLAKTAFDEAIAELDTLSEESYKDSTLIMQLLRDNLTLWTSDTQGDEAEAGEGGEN
Hits are given with their value; – = inactive; · = no result given; ! = a repeat was not active; [ ] = remark or other dose. Most compounds without a hit are left out; they make up all but 2.5% or so of the library.

SMILES | MCL1-BIM inh | Mcl1 Bid PPI | Mcl-1 Bim block | Mcl1 Noxa PPI | 14-3-3 Bad inh
O=C(Nc1ccc(F)cc1)c1cccnc1 | – | · | · | · | ·
COc1ccc(C(=O)Nc2nc3c(s2)Cc2cc(OC)ccc2-3)cc1 | – | 55 | – | 86 | –
CCOc1ccc(/C=C2\SC(=S)N(C(C(=O)O)c3ccccc3)C2=O)cc1OC (configuration not stated) | – | – | · | – | –
CCOc1cc(S(=O)(=O)N2CCCCC2)ccc1F | – | – | – | – | –
O=C(Nc1c2c(nc3ccccc13)CCCC2)c1ccccc1F | – | – | – | – | –
CC1(C(=O)N(CC(=O)NC2CCCC2)Cc2ccccc2)CC(=O)N=C2C=CC=CN21 (configuration not stated) | – | · | · | · | ·
CC1=CC(=O)C=C(C)C1=NOc1ccc([N+](=O)[O-])cc1 | – | – | – | – | 74
Cc1csc(NC(=O)c2ccccc2)n1 | – | · | · | · | ·
O=C(CNc1ccc2ccccc2c1)N/N=C/C=C/c1cccc([N+](=O)[O-])c1 | – | – | – | 77 | –
CCSc1ccccc1C(=O)NCc1ccc(S(N)(=O)=O)cc1 | – | – | – | 52.5 | –
Cc1ccc(NC(=O)c2ccc3ncsc3c2)cc1S(=O)(=O)N(C)C | – | 67.2 | · | – | –
COCCN1C(=O)/C(=C/c2ccc(OCc3ccc(C(=O)O)cc3)c(OC)c2)SC1=Nc1ccccc1 | – | – | – | 63.8 | –
CC1CCN(C(c2cccs2)c2nnnn2Cc2ccccc2)CC1 (configuration not stated) | – | – | – | – | 79.2
Cc1nn(-c2ccccc2)c(Cl)c1C(=O)NCC(C)c1ccccc1 (configuration not stated) | – | · | · | · | ·
COc1cc(NS(=O)(=O)c2ccc(NC(=S)NC(=O)c3sc4ccccc4c3Cl)cc2)nc(OC)n1 | – | 66 | – | 69 | –
COc1ccccc1C1Nc2cccc3cccc(c23)N1 | – | – | – | – | –
COc1ccc(CNC(=O)Cc2csc(Nc3nc(=S)[nH]c4ccccc34)n2)cc1 | – | – | – | – | –
CC1(C)CCCN(C(=O)c2coc(=O)c(Br)c2)C1 | · | – | – | 79 | –
CCCOc1ccc(-c2cc(C(=O)NCC3CCCO3)c3ccccc3n2)cc1 (configuration not stated) | – | – | – | – | –
O=c1cc(-c2ccccc2)c2ccc(O)cc2o1 | – | · | · | · | ·
COc1ccc(C(=O)C2CCCN(C(=O)C3CCOCC3)C2)cc1OC (configuration not stated) | – | · | · | · | ·
COc1ccc(-c2cc(C(F)(F)F)nc(N3CCOCC3)n2)cc1OC | – | 91.2 | – | – | –
O=C(c1cc2ccccc2oc1=O)N1CCCC1 | – | – | – | – | –
CC(C)OC(=O)c1cccnc1SCC(=O)N(C)c1ccccc1 | – | – | – | – | –
C=CCn1c(SCC(=O)c2ccc(O)c(O)c2)nnc1-c1cccc(C)c1 | – | · | · | · | ·
SMILES | MCL1-BIM inh | Mcl1 Bid PPI | Mcl-1 Bim block | Mcl1 Noxa PPI | 14-3-3 Bad inh
Cc1n[nH]c(=S)c2nn(-c3ccccc3)c(C)c12 | · | 70.1 | – | – | –
COc1ccc(N/C(=N\c2nc(C)cc(C)n2)NC(=O)C(C)C)cc1OC | – | – | – | – | 76
CCOc1ccc(-n2c(SCC(=O)Nc3ccc(Br)cc3)nc3n[nH]c(C)c3c2=N)cc1 | – | 58 | – | 51 | –
O=C(Cn1c(-c2cscn2)nc2ccccc21)Nc1cc(F)ccc1F | – | – | – | – | –
CC1CCCC(NC(=O)c2ccncc2)C1C (configuration not stated) | – | · | · | · | ·
CCCCCCCCCCCCCCCC[n+]1ccc(/C=N/O)cc1 | – | – | – | – | 99.2[fluorescence artefact?]
CNC(=S)N(CCc1ccc(S(N)(=O)=O)cc1)C1CC(=O)N(c2ccccc2F)C1=O (configuration not stated) | – | 61 | – | – | 79
Clc1ccc2c(N/N=C/c3cccnc3)ccnc2c1 | – | – | – | – | –
Cc1ccnc(Nc2nc(-c3ccc(F)cc3)cs2)c1 | – | · | · | · | ·
O=C(NC1CCC(O)CC1)c1ccc(-c2ccc([N+](=O)[O-])cc2)o1 (configuration not stated) | – | – | · | 71 | –
COc1ccc(/C=C2\SC(=N)N(c3nccs3)C2=O)cc1OC | – | – | – | – | –
CCOC(=O)c1c(N)sc(N)c1C(=O)OCC | – | – | – | 69 | –
Cc1ccc(C(=O)Nc2nc(-c3ccc([N+](=O)[O-])cc3)cs2)o1 | – | 56 | – | 65 | –
N=C1S/C(=C\c2ccc(-c3cccc(Cl)c3)o2)C(=O)N1c1nccs1 | – | 90.6 | – | 87.6 | 74.2[fluorescence artefact?]
CC1CN(C)C(C)C/C1=N\Oc1ccc([N+](=O)[O-])cc1 (configuration not stated) | – | – | – | – | –
COc1ccc(C(=O)Nc2oc(-c3ccccc3)c(-c3ccccc3)c2C#N)cc1 | – | – | – | – | –
O=C(COC(=O)c1ccc(NS(=O)(=O)c2cccs2)cc1)Nc1nc2c(F)c(F)c(F)cc2s1 | · | – | – | 71 | –
CC(=O)C1=C(O)C(=O)N(Cc2cccnc2)C1c1ccc(Cl)cc1Cl (configuration not stated) | – | – | – | – | –
CCCCn1c(N)c(N(CCC(C)C)C(=O)c2cccc(S(=O)(=O)N3CCN(C)CC3)c2)c(=O)[nH]c1=O | – | · | · | · | ·
Cc1nc(-c2ccccc2)sc1C(=O)CSc1ccc(Br)cc1 | – | – | – | – | –
Cc1cc(O)ccc1NC(=O)CCN1C(=O)c2ccc([N+](=O)[O-])cc2C1=O | – | – | – | – | –
O=C(c1cnsn1)N1CCCC(Nc2ccc(F)c(F)c2)C1 (configuration not stated) | – | · | · | · | ·
Nc1nnc(SCc2ccccc2F)s1 | – | – | · | – | –
CCOc1ccc(C(=O)Nc2ccc(-c3nc4ccccc4[nH]3)cc2)cc1[N+](=O)[O-] | – | 55 | – | 58 | –
O=C(Nc1ccc(F)c(Cl)c1)c1ccc2c(=O)n3c(nc2c1)CCCCC3 | – | – | 61.0 | – | –
SMILES | MCL1-BIM inh | Mcl1 Bid PPI | Mcl-1 Bim block | Mcl1 Noxa PPI | 14-3-3 Bad inh
COc1cc2c(C)nc(C)c(C#N)c2cc1OC | – | – | – | – | 78
COC(=O)Cn1cc(/C=N/NC(=O)COc2cccc3cccnc23)c2ccccc21 | – | 65 | – | – | –
CC1(C)N([O-])c2cc([N+](=O)[O-])ccc2[N+]1=O | 45 | – | · | 85 | –
COc1cccc2c(=O)c3ccccc3oc12 | – | 54.6! | – | – | –
COc1ccccc1/C=C1\SC(=S)N(CCC(=O)NCCCn2ccnc2)C1=O | – | · | · | · | ·
NC(N)=NS(=O)(=O)c1ccc(NC(=S)NC(=O)c2sc3ccccc3c2Cl)cc1 | – | 82 | – | – | 76
Cc1ccccc1CN1C(=O)c2ccccc2Sc2ccc(C(=O)NCCN3CCOCC3)cc21 | – | · | · | · | ·
CCC1=NN2C(=N)/C(=C/c3c(C)nn(-c4ccccc4)c3Cl)C(=O)N=C2S1 | – | – | – | – | –
Cc1cccc(C2Nc3ccccc3C(=O)N2NC(=O)c2ccc([N+](=O)[O-])cc2)n1 (configuration not stated) | – | – | – | – | 73.5

Screening data from PubChem BioAssay.
